Reference: the supplement of paper PMC11732987, “Enantioselective OTUD7B fragment discovery through chemoproteomics screening and high-throughput optimisation” (Communications Chemistry, 2025)

Key:
Assay in all cases: log2 ratio of Biotin-Ahx-Ub-VS probe labelling (fragment/DMSO); higher = less target engagement (more negative = stronger competition), active = hit call of the paper (q ≤ 0.05, log2 ratio ≤ -1)
Settings in all cases: compound concentration: 200 uM; treatment time: 3 h
USP42 = target: T1, USP42 (UniProt Q9H9J4)
T1 sequence (whole entry): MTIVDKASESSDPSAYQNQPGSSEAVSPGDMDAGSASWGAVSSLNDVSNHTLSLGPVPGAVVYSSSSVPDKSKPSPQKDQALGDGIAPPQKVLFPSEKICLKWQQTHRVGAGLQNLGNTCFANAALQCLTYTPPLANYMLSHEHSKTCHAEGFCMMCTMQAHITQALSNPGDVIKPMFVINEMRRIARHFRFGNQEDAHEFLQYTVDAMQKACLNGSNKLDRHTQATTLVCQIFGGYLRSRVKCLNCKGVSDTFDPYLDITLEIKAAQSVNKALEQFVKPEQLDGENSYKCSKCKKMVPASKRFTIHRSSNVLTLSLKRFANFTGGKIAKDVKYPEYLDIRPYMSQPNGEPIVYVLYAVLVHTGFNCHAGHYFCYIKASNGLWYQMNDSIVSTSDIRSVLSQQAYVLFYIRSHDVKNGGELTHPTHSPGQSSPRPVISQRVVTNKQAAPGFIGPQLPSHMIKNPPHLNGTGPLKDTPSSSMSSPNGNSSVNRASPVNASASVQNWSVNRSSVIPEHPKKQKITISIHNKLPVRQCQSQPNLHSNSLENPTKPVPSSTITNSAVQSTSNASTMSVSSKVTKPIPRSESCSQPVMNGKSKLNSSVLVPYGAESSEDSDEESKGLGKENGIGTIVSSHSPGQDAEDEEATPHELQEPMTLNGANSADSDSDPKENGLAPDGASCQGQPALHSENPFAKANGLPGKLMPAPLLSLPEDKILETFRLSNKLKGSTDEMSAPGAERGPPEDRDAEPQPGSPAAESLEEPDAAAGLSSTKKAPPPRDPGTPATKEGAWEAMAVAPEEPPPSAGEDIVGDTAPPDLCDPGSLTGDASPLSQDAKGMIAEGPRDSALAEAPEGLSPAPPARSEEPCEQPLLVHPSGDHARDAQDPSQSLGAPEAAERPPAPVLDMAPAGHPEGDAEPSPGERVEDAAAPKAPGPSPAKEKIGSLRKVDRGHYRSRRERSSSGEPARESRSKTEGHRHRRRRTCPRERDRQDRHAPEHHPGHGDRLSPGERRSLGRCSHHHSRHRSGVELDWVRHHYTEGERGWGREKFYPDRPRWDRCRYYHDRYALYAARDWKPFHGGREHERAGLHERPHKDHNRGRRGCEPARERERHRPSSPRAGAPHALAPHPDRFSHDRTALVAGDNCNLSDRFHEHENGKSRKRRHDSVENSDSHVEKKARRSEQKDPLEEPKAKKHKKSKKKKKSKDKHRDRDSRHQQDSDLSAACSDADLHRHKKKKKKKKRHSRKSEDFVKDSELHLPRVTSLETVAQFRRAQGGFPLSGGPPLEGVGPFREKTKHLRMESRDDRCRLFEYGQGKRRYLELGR
How it was run: (§1)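 Labelled DUBs from HEK293T lysate were NeutrAvidin-enriched, digested with LysC and trypsin, and run by diaPASEF LC-MS/MS. Before that, each 495 µg sample in Tris/CHAPS/IGEPAL buffer with protease inhibitors was treated in triplicate with fragment at 200 µM or vehicle for 3 h, then with Biotin-Ahx-Ub-VS at 0.5 µM final for 1 h. Values are average log2 ratios of fragment over vehicle by unpaired t-test, based on global-median-normalised Spectronaut label-free quantities from proteins with ≥2 unique peptides.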

USP46 = USP46 (UniProt P62068)
How it was run: as §1

USP47 = target: T2, USP47 (UniProt Q96K76)
T2 sequence (whole entry): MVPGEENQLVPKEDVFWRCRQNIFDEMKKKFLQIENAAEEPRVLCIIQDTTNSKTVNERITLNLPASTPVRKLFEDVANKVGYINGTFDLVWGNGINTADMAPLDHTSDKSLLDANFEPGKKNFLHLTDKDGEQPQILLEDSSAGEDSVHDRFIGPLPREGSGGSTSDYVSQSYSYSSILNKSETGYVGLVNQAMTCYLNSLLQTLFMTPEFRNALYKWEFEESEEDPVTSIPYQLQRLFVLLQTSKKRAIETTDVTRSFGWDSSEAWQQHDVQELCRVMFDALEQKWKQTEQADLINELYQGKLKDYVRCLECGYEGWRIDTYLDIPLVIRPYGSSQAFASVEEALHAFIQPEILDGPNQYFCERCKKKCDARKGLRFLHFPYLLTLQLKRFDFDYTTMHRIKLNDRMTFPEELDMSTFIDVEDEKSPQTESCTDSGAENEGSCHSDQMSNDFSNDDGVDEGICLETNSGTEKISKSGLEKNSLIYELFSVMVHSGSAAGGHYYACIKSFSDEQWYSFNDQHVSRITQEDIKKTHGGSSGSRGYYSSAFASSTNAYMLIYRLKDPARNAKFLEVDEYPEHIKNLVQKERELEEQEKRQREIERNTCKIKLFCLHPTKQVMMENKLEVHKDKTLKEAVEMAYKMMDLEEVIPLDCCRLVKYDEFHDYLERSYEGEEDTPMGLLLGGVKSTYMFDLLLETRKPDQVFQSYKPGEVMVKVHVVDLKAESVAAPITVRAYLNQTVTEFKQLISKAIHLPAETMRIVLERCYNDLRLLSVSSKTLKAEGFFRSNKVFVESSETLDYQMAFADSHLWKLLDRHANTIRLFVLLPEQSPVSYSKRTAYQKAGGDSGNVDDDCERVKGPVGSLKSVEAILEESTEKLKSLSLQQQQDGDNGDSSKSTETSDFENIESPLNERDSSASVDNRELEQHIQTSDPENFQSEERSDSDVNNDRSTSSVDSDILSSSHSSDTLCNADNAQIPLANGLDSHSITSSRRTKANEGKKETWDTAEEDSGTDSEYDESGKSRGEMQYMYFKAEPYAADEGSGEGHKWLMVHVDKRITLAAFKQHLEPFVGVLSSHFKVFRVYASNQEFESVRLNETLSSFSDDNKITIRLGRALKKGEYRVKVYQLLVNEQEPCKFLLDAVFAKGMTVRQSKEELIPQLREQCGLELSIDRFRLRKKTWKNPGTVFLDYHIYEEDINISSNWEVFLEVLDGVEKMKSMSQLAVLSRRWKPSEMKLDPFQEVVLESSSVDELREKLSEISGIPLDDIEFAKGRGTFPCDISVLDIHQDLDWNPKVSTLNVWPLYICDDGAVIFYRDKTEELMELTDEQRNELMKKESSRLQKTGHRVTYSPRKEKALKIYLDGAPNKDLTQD
How it was run: as §1

USP48 = target: T3, USP48 (UniProt Q86UV5)
T3 sequence (whole entry): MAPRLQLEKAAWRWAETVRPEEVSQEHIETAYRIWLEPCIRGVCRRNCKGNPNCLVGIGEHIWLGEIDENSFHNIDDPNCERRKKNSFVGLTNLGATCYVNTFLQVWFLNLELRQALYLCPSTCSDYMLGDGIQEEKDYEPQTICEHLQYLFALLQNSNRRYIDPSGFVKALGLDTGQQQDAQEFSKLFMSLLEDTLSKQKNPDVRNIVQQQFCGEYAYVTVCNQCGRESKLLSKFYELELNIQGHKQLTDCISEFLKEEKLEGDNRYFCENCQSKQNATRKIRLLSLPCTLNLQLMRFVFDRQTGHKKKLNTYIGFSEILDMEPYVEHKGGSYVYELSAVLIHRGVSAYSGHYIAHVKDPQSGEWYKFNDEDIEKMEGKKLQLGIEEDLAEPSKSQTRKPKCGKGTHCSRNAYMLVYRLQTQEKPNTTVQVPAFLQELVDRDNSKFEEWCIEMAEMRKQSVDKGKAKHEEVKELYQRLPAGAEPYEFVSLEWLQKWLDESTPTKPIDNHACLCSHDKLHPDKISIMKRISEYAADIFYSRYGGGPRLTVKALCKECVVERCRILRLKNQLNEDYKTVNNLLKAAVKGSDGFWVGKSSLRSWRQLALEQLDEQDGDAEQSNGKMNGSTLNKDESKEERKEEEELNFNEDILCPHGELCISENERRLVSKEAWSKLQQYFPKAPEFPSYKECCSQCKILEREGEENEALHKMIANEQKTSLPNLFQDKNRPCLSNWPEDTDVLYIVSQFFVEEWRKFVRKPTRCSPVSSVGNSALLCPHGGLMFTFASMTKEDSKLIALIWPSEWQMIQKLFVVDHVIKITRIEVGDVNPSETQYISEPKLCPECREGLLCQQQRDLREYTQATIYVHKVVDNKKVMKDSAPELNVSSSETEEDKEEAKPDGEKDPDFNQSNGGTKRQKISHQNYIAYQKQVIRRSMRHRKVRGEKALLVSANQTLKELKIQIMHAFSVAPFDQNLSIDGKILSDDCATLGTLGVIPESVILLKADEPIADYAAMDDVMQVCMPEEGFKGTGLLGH
How it was run: as §1

USP5 = target: T4, USP5 (UniProt P45974)
T4 sequence (whole entry): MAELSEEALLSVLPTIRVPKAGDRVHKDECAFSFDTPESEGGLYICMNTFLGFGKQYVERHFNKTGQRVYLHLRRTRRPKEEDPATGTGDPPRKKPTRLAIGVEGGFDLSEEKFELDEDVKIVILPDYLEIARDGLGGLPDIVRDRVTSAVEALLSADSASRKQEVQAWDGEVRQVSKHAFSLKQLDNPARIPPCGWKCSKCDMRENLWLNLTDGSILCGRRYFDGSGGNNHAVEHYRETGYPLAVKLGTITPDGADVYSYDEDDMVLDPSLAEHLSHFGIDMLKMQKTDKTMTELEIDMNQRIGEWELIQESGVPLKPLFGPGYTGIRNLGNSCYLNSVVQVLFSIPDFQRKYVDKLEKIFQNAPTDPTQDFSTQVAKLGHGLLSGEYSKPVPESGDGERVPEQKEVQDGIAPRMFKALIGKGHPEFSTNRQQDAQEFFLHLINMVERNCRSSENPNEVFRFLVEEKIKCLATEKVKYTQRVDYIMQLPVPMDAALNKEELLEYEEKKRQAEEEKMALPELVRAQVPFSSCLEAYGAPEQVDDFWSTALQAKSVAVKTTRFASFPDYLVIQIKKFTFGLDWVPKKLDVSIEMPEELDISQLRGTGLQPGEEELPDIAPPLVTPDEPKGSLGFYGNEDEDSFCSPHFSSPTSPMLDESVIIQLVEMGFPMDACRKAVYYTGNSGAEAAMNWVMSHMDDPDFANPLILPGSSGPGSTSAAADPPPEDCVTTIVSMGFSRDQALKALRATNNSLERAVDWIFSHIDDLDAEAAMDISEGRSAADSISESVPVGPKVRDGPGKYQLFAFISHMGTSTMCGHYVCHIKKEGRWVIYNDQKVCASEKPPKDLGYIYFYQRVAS
How it was run: as §1

USP54 = USP54 (UniProt Q70EL1)
How it was run: as §1

USP7 = USP7 (UniProt Q93009)
How it was run: as §1

USP8 = target: T5, USP8 (UniProt P40818)
T5 sequence (whole entry): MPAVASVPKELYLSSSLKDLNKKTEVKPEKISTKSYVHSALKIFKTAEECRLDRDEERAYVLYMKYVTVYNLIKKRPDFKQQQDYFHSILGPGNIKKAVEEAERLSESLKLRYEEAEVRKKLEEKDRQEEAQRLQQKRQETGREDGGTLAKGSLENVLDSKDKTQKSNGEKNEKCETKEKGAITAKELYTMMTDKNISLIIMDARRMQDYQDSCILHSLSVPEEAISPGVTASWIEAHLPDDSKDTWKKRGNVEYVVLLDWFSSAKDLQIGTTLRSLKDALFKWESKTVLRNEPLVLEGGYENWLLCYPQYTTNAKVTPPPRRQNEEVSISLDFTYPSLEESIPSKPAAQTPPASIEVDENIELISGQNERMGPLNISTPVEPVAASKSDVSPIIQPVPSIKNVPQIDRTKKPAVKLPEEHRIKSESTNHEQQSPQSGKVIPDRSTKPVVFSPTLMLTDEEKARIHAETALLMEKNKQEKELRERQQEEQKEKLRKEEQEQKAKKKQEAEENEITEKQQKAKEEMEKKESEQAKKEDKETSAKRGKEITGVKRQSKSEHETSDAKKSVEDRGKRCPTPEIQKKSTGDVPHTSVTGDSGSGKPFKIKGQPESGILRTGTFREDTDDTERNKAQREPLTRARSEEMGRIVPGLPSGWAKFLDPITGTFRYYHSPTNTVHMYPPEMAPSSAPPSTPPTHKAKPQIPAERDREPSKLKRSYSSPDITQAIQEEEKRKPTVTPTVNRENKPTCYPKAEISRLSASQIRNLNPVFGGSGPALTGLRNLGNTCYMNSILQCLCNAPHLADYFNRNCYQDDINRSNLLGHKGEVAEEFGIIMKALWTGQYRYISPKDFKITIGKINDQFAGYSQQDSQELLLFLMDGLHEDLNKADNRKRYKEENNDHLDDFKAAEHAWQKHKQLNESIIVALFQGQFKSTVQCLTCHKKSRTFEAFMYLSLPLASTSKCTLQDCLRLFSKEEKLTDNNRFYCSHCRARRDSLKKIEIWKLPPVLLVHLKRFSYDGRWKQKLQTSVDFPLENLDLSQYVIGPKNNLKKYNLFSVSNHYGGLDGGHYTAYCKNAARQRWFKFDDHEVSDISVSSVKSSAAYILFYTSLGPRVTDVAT
How it was run: as §1

USP9X = USP9X (UniProt Q93008)
How it was run: as §1

UniProt O00487 = target: UniProt O00487
How it was run: as §1

Measured: log2 ratio of Biotin-Ahx-Ub-VS probe labelling

USP7, sequence (Q93009 whole entry, looked up): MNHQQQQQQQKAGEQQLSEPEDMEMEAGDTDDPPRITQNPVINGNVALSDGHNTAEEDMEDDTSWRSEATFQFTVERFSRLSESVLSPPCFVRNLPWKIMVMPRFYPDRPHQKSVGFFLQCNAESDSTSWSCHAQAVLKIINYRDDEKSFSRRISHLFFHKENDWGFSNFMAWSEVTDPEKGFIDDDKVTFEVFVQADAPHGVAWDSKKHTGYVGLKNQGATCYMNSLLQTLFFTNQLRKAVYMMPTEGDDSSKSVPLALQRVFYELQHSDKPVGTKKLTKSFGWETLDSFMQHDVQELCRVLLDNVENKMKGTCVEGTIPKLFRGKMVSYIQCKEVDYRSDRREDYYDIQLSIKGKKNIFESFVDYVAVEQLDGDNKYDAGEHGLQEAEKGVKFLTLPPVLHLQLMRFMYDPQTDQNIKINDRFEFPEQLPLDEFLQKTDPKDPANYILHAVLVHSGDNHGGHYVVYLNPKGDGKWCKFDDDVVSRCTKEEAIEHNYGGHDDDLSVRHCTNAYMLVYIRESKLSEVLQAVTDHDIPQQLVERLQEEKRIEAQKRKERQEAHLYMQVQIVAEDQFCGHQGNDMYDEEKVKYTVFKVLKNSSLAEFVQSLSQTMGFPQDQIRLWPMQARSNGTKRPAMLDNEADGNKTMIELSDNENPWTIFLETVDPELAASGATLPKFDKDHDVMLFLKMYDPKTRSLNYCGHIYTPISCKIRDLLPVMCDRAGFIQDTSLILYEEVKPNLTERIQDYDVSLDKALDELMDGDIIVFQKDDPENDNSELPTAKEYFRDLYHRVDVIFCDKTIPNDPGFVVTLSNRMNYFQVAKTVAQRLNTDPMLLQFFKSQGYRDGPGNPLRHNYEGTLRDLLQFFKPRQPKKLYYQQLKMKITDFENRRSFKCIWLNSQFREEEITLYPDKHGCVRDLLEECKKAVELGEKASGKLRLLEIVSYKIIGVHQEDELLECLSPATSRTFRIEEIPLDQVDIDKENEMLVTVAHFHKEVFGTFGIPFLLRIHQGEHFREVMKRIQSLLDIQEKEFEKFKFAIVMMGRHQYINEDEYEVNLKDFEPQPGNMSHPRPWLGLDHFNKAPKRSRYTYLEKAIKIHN
USP46, sequence (P62068 whole entry): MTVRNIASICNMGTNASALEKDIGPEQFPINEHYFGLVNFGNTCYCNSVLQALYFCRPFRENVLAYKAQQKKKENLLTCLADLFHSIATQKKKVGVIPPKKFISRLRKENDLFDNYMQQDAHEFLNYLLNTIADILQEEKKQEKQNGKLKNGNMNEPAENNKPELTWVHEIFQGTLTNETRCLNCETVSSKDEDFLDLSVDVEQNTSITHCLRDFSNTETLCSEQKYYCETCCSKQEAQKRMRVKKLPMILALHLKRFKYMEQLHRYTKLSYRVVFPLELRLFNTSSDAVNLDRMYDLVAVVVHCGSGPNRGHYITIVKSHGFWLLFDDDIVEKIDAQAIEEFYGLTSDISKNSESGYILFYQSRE
USP9X, sequence (Q93008 whole entry): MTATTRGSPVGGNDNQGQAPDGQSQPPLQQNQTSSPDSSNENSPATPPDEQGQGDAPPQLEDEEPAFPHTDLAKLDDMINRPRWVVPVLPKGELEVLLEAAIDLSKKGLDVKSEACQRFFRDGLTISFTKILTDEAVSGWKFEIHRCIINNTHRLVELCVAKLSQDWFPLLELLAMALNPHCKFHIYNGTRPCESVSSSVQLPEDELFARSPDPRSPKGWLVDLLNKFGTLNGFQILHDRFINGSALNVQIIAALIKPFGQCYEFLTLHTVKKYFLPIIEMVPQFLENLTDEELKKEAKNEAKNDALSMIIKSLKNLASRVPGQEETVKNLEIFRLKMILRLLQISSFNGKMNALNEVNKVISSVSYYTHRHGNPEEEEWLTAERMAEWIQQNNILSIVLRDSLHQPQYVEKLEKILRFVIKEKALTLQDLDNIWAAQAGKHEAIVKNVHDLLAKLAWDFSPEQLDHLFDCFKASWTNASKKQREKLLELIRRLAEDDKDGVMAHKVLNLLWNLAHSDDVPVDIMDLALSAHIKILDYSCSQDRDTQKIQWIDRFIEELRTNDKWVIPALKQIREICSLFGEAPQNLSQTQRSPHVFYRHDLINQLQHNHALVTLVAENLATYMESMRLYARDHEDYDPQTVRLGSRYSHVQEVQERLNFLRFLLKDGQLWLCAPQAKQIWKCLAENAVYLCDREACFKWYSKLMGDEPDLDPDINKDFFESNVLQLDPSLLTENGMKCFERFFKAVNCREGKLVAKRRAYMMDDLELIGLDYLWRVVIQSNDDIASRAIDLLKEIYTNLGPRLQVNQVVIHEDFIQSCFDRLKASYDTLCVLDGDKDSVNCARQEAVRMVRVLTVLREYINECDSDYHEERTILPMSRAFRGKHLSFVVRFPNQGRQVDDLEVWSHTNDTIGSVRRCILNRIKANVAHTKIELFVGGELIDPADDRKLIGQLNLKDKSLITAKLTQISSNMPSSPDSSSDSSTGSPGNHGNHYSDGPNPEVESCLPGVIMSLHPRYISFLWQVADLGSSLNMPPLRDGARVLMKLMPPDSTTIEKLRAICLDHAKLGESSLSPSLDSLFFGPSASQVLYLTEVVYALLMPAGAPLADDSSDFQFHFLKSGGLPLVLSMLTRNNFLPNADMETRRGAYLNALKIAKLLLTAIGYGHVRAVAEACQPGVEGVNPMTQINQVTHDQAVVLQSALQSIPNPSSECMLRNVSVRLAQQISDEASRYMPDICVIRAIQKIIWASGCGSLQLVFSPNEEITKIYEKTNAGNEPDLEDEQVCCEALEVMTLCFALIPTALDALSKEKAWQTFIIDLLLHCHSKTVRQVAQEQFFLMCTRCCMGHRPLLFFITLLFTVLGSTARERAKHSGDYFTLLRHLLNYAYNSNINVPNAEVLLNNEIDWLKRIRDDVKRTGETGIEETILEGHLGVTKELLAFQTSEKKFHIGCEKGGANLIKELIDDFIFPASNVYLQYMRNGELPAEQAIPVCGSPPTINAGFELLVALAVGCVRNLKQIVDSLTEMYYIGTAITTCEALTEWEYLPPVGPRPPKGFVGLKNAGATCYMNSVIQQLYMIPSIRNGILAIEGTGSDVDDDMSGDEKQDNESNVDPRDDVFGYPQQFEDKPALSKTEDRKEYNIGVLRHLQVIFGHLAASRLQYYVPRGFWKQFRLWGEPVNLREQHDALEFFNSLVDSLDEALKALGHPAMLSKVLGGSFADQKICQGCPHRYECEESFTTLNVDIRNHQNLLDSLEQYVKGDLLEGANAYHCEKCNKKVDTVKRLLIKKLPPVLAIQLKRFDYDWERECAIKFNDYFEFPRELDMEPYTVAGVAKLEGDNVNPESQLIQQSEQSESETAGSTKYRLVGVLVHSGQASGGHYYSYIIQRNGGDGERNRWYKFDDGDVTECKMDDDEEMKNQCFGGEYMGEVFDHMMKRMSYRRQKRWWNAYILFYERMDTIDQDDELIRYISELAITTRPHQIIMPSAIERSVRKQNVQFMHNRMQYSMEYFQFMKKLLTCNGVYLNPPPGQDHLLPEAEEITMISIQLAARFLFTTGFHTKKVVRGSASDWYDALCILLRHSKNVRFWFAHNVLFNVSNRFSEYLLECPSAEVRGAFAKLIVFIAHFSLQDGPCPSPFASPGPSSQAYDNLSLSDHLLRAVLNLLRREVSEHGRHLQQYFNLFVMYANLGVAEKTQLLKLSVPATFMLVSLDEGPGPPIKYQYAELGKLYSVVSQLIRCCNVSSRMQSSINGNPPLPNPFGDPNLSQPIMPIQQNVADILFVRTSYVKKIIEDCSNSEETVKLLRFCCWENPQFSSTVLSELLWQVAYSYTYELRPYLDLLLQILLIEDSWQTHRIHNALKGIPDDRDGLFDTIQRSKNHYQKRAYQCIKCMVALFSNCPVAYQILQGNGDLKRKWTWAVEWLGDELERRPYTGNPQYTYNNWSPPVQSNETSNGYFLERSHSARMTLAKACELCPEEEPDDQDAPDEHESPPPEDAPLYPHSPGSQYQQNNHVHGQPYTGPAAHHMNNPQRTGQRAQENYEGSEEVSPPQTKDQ
UniProt O00487, sequence (O00487 whole entry): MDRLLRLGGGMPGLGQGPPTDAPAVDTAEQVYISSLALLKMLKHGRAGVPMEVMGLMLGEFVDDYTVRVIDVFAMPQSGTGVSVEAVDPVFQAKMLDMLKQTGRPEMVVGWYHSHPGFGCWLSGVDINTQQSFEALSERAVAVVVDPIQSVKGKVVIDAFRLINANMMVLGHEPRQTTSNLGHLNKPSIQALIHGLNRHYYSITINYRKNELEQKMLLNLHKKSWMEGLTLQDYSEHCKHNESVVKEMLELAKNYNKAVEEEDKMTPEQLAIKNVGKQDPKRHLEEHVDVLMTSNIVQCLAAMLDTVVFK

Cc1nc(-c2cccc(NC(=O)CCl)c2)cs1
inactive: USP42 0.339 | USP46 -0.382 | USP47 -0.123 | USP48 -0.43 | USP5 -0.284 | USP54 0.0451 | USP7 -0.163 | USP8 -0.282 | USP9X -0.362 | UniProt O00487 -0.0542
